Screening data: PubChem, several laboratories
CYP2C9 inh: inhibitors of human CYP2C9 | CYP2C9 Supersomes, luciferin-H conversion, luminescence | AID 777 | P11712 | 96,000 compounds, 20% hits | inhibition, % at 5 µM;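 active = blocking of liver enzyme CYP2C9 beyond about 50% at 5 µM, limit read from the data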
CYP2C19 act: increases human CYP2C19 enzyme activity; recombinant CYP2C19, luciferin-H EGE luminescence; stronger effect = higher value; 0 = fully inhibited enzyme, 1 = untreated enzyme; activation factor at 5 µM; 96,000 tested, under 10 active; AID 1025;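 active = activation factor of at least 2 at 5 µM in the primary screen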;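 also: 0 = wells with 2.5 mM tranylcypromine and 1 = vehicle-only wells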
sEH inh: inhibitors of human soluble epoxide hydrolase; recombinant human sEH enzymatic activity assay; inhibition, % at 2 µM; 91,000 compounds, 0.34% hits; AID 707; in the data active = inhibition above about 80%
Target sequence (P34913 whole entry, looked up): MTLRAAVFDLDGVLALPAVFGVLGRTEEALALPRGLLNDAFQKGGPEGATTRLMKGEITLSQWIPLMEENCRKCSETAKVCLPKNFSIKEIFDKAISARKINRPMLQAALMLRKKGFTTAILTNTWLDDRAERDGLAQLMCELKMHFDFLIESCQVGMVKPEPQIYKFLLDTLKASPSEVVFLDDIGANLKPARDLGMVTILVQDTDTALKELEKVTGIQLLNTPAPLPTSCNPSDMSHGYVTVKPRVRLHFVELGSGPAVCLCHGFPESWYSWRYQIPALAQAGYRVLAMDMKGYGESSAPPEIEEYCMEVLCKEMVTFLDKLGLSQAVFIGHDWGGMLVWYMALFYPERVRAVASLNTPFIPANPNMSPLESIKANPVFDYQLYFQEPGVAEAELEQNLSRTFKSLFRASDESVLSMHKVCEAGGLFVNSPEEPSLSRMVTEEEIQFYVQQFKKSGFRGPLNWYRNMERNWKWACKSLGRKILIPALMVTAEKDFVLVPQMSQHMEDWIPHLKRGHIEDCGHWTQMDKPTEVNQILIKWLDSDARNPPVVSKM
sEH activator: soluble epoxide hydrolase (human) activation; P34913; purified human sEH enzymatic activity, activator screen; activation, % at 2 µM; 91,000 compounds, 0.04% hits; in the data active = activation above about 37%
CYP2C9 act: activators of human CYP2C9; activation factor at 5 µM; recombinant CYP2C9, luciferin-H conversion, luminescence; stronger effect = higher value; factor 1 = untreated enzyme, 0 = blocked; 96,000 compounds, 1.4% hits; AID 1024; P11712;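 active = activation factor of 2 or more for CYP2C9 at a 5 µM dose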;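 also: 0 = sulfaphenazole-blocked wells and 1 = vehicle-only wells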
CYP2C19 inhib: blocks human cytochrome P450 2C19. 96,000 compounds, 21% hits. CYP2C19 Supersomes, luciferin-H EGE luminescence, 30 min. inhibition, % at 5 µM;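 active = CYP2C19 inhibition above a set limit at 5 µM in the primary screen, cut at about 50% in these data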;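 also: plate controls were negative control wells for no effect and 2.5 mM tranylcypromine positive control for full effect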
Starred values were filed as active, the others as inactive. A selection: hits, their analogues and other compounds. The true share with any hit is near 27%.

What do the screens show for `CCn1nnc(C(=O)O)c1C(=O)O`?
CYP2C9 inh: -21; CYP2C19 act: 1.2; sEH inh: -7; sEH activator: 7; CYP2C9 act: 1.2; CYP2C19 inhib: -24

Results for COc1ccc(C(=O)C2CN(c3ccccc3)CC2c2ccc(Cl)cc2)cc1 (stereo unspecified) ?
CYP2C9 inh: 63*; CYP2C19 act: 0.5; sEH inh: 2; sEH activator: -4; CYP2C9 act: 0.4; CYP2C19 inhib: 47

How did CCOC(=O)C(C)N1N=C(/C=C/c2ccc(OC)cc2)CCC1=O (stereo unspecified) do in these assays?
CYP2C9 inh: 32; CYP2C19 act: 0.8; sEH inh: 9; sEH activator: -10; CYP2C9 act: 0.7; CYP2C19 inhib: 19

Results for COc1cc(C(C)=O)ccc1OC(=O)C(C)N1C(=O)c2ccccc2C1=O (stereo unspecified) ?
CYP2C9 inh: 54*; CYP2C19 act: 0.6; sEH inh: -6; sEH activator: 8; CYP2C9 act: 0.5; CYP2C19 inhib: 37

Results for Cc1ccc(C(=O)O/N=C/c2c(Cl)n(C)c3ccccc23)cc1 ?
CYP2C9 inh: -25; CYP2C19 act: 0.7; sEH inh: -13; sEH activator: 11; CYP2C9 act: 1.3; CYP2C19 inhib: 30

How did c1ccc(C2=NNC(=NC3CC3)SC2)cc1 do in these assays?
CYP2C9 inh: 54*; CYP2C19 act: 0.2; CYP2C9 act: 0.5; CYP2C19 inhib: 84*

What do the screens show for `FC(F)(F)c1cccc(N2CCN(Cc3cccnc3)CC2)c1`?
CYP2C9 inh: 81*; CYP2C19 act: 0; CYP2C9 act: 0.2; CYP2C19 inhib: 96*

What do the screens show for `C=CCOc1ccc(CNC(C)(C)C)cc1OC`?
CYP2C9 inh: 11; CYP2C19 act: 0.7; sEH inh: -8; sEH activator: 9; CYP2C9 act: 0.9; CYP2C19 inhib: 25

What do the screens show for `C=CCOC(=O)COc1ccc2c(C)c(CC)c(=O)oc2c1`?
CYP2C9 inh: -4; CYP2C19 act: 0.4; sEH inh: -1; sEH activator: 1; CYP2C9 act: 1; CYP2C19 inhib: 64*

What do the screens show for `COC(=O)c1ccc(NC(=O)C2CC2)o1`?
CYP2C9 inh: -3; CYP2C19 act: 1.1; sEH inh: -4; sEH activator: 2; CYP2C9 act: 1; CYP2C19 inhib: -9

Results for O=C1c2ccsc2SCCN1Cc1c(Cl)cccc1Cl ?
CYP2C9 inh: 89*; CYP2C19 act: 0; sEH inh: -13; sEH activator: 11; CYP2C9 act: 0.1; CYP2C19 inhib: 97*

How did N#Cc1c(NCc2ccccc2)ccnc1NCc1cccnc1 do in these assays?
CYP2C9 inh: 56*; CYP2C19 act: 0; sEH inh: -6; sEH activator: 4; CYP2C9 act: 0.4; CYP2C19 inhib: 99*

How did COc1ccc(S(=O)(=O)N2CCC(C(=O)Nc3cccc(C(C)=O)c3)CC2)cc1 do in these assays?
sEH inh: 18; sEH activator: -18

What do the screens show for `O=C(NCc1ccc(OC(F)(F)F)cc1)C12CN(Cc3ccccc3)CC1C(c1cccc([N+](=O)[O-])c1)=NO2` (stereo unspecified)?
CYP2C9 inh: 57*; CYP2C19 act: 0.2; sEH inh: -4; sEH activator: 2; CYP2C9 act: 0.4; CYP2C19 inhib: 76*

Results for Cc1ccc(NC(=O)CSc2nnc(-c3ccccc3Br)o2)cc1C ?
CYP2C9 inh: 73*; CYP2C19 act: 0.5; sEH inh: 12; sEH activator: -13; CYP2C9 act: 0.3; CYP2C19 inhib: 51*

How did CC(c1ccccc1)n1cc(C(=O)NCCCn2ccnc2)nn1 (stereo unspecified) do in these assays?
sEH inh: -1; sEH activator: 1

What do the screens show for `COC(=O)CSc1nnc(-c2ccccc2O)n1-c1ccc(C)cc1`?
CYP2C9 inh: 37; CYP2C19 act: 0.4; sEH inh: -27; sEH activator: 23; CYP2C9 act: 0.6; CYP2C19 inhib: 57*

How did CC(C)CC(C(=O)N1CCc2ccccc2C1)N1C(=O)c2ccccc2C1=O (stereo unspecified) do in these assays?
CYP2C9 inh: 25; CYP2C19 act: 0.7; sEH inh: 4; sEH activator: -1; CYP2C9 act: 0.8; CYP2C19 inhib: 34
